This note sets out measurements from publication PMC7862700, “An all-to-all approach to the identification of sequence-specific readers for epigenetic DNA modifications on cytosine”.

Holding throughout (assay): DAPPL (digital affinity profiling via proximity ligation, sequencing); 10 mM Tris-HCl pH 7.5, 50 mM NaCl, 1 mM DTT, 4% glycerol, room temperature, 30 min; GST-TFs on glutathione beads, 16-mer random dsDNA library, 0.1% formaldehyde crosslink after washing; high values mean tight binding
Common to all, as to details: protein: recombinant; tags: N-terminal GST; dsDNA, one strand shown

In one assay the target is T1, FLI1 (Homo sapiens, UniProt Q01543 1-452).
T1 sequence: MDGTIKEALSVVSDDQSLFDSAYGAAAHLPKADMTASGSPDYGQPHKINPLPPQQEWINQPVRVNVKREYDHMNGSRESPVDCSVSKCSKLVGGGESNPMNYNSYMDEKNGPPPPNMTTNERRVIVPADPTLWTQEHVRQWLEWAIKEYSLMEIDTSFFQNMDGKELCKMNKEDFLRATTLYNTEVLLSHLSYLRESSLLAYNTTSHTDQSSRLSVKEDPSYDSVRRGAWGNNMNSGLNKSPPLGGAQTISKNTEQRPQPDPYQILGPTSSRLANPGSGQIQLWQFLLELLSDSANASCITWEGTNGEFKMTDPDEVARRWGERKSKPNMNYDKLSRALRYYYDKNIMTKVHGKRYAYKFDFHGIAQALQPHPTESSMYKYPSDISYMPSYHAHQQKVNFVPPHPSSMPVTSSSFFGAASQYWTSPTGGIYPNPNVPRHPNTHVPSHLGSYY
The procedure, abridged:
(§1)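 Human transcription factors fused to GST were expressed in yeast, captured on glutathione beads, given DNA barcodes and pooled with a GST-only negative control. Pools were incubated with 200 nmole of a 16-mer random double-stranded DNA library in Tris/NaCl/DTT/glycerol buffer at room temperature for 30 min. They were then washed, crosslinked with 0.1% formaldehyde, proximity-ligated (BsaI/T4 ligase, 1 h, 37 °C), PCR-amplified and sequenced on an Illumina NextSeq500. Binding signal is each 6-mer's read frequency for a factor divided by its frequency for the GST control.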

In another assay the target is T2, ELK1 (Homo sapiens, UniProt P19419 1-428).
T2 sequence: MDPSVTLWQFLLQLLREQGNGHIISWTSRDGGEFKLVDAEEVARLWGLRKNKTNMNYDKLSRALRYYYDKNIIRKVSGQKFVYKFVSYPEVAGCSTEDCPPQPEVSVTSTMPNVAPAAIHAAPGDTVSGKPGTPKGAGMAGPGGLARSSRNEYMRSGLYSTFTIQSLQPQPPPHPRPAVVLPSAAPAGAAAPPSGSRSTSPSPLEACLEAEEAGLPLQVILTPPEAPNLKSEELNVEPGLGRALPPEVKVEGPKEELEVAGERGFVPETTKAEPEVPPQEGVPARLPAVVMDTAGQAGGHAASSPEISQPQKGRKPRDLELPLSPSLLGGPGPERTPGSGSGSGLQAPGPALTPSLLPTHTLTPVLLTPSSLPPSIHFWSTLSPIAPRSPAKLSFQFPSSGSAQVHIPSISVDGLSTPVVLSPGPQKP
In outline:
as §1

In a further assay the target is T3, GABPA (Homo sapiens, UniProt Q06546 1-454).
T3 sequence: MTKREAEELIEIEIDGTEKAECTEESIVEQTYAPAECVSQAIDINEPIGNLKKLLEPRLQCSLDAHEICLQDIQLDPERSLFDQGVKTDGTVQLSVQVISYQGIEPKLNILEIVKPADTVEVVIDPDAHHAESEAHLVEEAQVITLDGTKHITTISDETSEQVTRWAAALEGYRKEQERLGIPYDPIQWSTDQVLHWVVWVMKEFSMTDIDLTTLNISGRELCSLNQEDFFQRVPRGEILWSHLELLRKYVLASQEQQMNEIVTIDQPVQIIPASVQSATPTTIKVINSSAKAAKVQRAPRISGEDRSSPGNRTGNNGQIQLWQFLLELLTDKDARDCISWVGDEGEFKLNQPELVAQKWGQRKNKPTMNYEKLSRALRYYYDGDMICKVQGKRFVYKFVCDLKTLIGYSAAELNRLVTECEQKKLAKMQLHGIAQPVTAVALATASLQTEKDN
The procedure, abridged: as §1

A further assay addresses T4, ERG (Homo sapiens, UniProt P11308 1-479).
T4 sequence: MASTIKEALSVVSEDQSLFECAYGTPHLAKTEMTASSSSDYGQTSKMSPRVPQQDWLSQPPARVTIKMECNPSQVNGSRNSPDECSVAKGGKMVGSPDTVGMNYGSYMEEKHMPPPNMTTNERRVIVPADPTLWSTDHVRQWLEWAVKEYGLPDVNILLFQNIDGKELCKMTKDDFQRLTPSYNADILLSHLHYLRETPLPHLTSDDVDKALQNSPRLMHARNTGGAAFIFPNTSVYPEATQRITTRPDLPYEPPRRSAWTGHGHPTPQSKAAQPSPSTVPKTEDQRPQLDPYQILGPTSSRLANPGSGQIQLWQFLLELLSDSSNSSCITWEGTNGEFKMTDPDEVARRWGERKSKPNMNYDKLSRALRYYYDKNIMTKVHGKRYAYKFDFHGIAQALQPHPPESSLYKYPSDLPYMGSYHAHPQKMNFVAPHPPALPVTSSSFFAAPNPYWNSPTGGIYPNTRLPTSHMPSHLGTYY
The procedure, abridged:
as §1

A further assay deals with ELF1 (Homo sapiens, UniProt P32519 1-619). In outline: as §1
The next assay addresses T5, EHF (Homo sapiens, UniProt Q9NZC4 1-300).
T5 sequence: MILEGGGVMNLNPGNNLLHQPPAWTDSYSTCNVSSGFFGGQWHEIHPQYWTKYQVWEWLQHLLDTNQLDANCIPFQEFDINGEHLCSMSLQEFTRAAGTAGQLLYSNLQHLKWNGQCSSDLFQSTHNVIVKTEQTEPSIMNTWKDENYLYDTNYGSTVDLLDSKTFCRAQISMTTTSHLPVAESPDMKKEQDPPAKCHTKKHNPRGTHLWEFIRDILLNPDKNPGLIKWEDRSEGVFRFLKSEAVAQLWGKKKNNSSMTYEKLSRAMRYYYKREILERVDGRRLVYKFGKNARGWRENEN
The procedure, abridged:
as §1

The next assay deals with SPI1 (Homo sapiens, UniProt P17947 1-270). The procedure, abridged: as §1
The next assay has as its target SPIB (Homo sapiens, UniProt Q01892 1-262). In outline:
as §1

For another assay, the target named is T6, ELK3 (Homo sapiens, UniProt P41970 1-407).
T6 sequence: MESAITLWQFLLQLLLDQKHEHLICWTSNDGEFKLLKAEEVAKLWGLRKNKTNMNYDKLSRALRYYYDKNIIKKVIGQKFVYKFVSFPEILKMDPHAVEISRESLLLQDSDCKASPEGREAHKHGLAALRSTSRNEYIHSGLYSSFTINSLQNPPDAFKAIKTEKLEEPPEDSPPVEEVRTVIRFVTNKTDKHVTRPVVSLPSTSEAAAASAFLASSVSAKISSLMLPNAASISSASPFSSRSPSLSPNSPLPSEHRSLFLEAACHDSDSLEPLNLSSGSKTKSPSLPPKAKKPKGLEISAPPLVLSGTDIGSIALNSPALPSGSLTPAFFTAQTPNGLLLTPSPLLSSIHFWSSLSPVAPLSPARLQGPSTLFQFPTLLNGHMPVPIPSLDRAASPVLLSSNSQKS
In outline:
as §1

Chain of SPIB (Q01892 whole entry): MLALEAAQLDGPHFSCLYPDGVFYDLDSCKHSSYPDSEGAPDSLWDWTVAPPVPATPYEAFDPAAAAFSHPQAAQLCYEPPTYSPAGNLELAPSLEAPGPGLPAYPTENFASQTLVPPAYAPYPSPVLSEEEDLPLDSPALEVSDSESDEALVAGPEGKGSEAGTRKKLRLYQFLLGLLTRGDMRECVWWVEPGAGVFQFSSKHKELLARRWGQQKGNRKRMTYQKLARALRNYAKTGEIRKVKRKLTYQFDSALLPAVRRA
Chain of ELF1 (P32519 whole entry): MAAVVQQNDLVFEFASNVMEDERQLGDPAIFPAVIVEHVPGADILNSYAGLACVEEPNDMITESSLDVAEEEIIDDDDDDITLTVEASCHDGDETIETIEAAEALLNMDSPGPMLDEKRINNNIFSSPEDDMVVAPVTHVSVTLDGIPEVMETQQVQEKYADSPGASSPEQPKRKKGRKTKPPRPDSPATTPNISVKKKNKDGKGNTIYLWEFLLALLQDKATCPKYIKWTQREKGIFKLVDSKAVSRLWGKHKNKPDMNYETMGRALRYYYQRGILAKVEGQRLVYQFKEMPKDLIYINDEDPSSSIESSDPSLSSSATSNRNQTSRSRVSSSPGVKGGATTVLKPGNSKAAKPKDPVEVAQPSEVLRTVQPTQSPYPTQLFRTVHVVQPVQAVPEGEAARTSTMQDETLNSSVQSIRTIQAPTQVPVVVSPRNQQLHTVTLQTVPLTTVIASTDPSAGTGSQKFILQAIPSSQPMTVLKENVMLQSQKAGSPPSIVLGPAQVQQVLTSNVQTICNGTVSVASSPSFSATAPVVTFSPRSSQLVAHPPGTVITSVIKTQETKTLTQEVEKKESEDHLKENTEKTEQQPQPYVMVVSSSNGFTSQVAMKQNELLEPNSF

Turning to CTCGCT, the binding signal with FLI1 is 1.81 fold enrichment (6-mer frequency, TF over GST control); with ELK1, 1.67 fold enrichment (6-mer frequency, TF over GST control); in the assay with GABPA, 1.72 fold enrichment (6-mer frequency, TF over GST control); in the assay with ERG it was 1.63 fold enrichment (6-mer frequency, TF over GST control); with ELF1 it was 1.75 fold enrichment (6-mer frequency, TF over GST control); with EHF it was 1.6 fold enrichment (6-mer frequency, TF over GST control). The binding signal was 1.54 fold enrichment (6-mer frequency, TF over GST control) in the assay with SPI1; 1.81 fold enrichment (6-mer frequency, TF over GST control) with SPIB; 1.41 fold enrichment (6-mer frequency, TF over GST control) with ELK3.
CGCGTC: the binding signal with FLI1 is 1.33 fold enrichment (6-mer frequency, TF over GST control); in the assay with ELK1, 1.24 fold enrichment (6-mer frequency, TF over GST control); in the assay with GABPA, 1.26 fold enrichment (6-mer frequency, TF over GST control); in the assay with ERG, 1.27 fold enrichment (6-mer frequency, TF over GST control); with ELF1, 1.28 fold enrichment (6-mer frequency, TF over GST control); with EHF, 1.25 fold enrichment (6-mer frequency, TF over GST control). The binding signal is 1.27 fold enrichment (6-mer frequency, TF over GST control) with SPI1; 1.32 fold enrichment (6-mer frequency, TF over GST control) in the assay with SPIB; 1.08 fold enrichment (6-mer frequency, TF over GST control) with ELK3.
Take TAACGG: the binding signal in the assay with FLI1 is 1.1 fold enrichment (6-mer frequency, TF over GST control); with ELK1 it was 1.18 fold enrichment (6-mer frequency, TF over GST control); with GABPA it was 1.03 fold enrichment (6-mer frequency, TF over GST control); with ERG, 1.08 fold enrichment (6-mer frequency, TF over GST control); in the assay with ELF1, 1.03 fold enrichment (6-mer frequency, TF over GST control); with EHF, 1.14 fold enrichment (6-mer frequency, TF over GST control). Moreover, the binding signal in the assay with SPI1 was 1.21 fold enrichment (6-mer frequency, TF over GST control); in the assay with SPIB, 1.13 fold enrichment (6-mer frequency, TF over GST control); with ELK3 it was 1.03 fold enrichment (6-mer frequency, TF over GST control).
TTGCTG: the binding signal with FLI1 is 1.25 fold enrichment (6-mer frequency, TF over GST control); in the assay with ELK1, 1.13 fold enrichment (6-mer frequency, TF over GST control); with GABPA it was 1.21 fold enrichment (6-mer frequency, TF over GST control); with ERG, 1.13 fold enrichment (6-mer frequency, TF over GST control); with ELF1 it was 1.29 fold enrichment (6-mer frequency, TF over GST control); with EHF, 1.25 fold enrichment (6-mer frequency, TF over GST control). For the same sequence, the binding signal was 1.18 fold enrichment (6-mer frequency, TF over GST control) with SPI1; 1.28 fold enrichment (6-mer frequency, TF over GST control) with SPIB; 1.33 fold enrichment (6-mer frequency, TF over GST control) with ELK3.
Take TAGCAA: the binding signal with FLI1 was 1.15 fold enrichment (6-mer frequency, TF over GST control); with ELK1, 1.21 fold enrichment (6-mer frequency, TF over GST control); with GABPA it was 1.21 fold enrichment (6-mer frequency, TF over GST control); with ERG it was 1.17 fold enrichment (6-mer frequency, TF over GST control); with ELF1 it was 1.23 fold enrichment (6-mer frequency, TF over GST control); with EHF it was 1.23 fold enrichment (6-mer frequency, TF over GST control). In addition, the binding signal in the assay with SPI1 was 1.21 fold enrichment (6-mer frequency, TF over GST control); with SPIB it was 1.34 fold enrichment (6-mer frequency, TF over GST control); with ELK3 it was 1.24 fold enrichment (6-mer frequency, TF over GST control).
As to CAACTA, the binding signal is 1.24 fold enrichment (6-mer frequency, TF over GST control) in the assay with FLI1; 1.31 fold enrichment (6-mer frequency, TF over GST control) with ELK1; 1.37 fold enrichment (6-mer frequency, TF over GST control) with GABPA; 1.3 fold enrichment (6-mer frequency, TF over GST control) with ERG; 1.38 fold enrichment (6-mer frequency, TF over GST control) in the assay with ELF1; 1.27 fold enrichment (6-mer frequency, TF over GST control) with EHF. Further, the binding signal is 1.28 fold enrichment (6-mer frequency, TF over GST control) in the assay with SPI1; 1.24 fold enrichment (6-mer frequency, TF over GST control) with SPIB; 1.25 fold enrichment (6-mer frequency, TF over GST control) with ELK3.
Consider CGACCC, for which the binding signal in the assay with FLI1 was 1.42 fold enrichment (6-mer frequency, TF over GST control); with ELK1 it was 1.46 fold enrichment (6-mer frequency, TF over GST control); with GABPA, 1.44 fold enrichment (6-mer frequency, TF over GST control); with ERG, 1.22 fold enrichment (6-mer frequency, TF over GST control); with ELF1, 1.26 fold enrichment (6-mer frequency, TF over GST control); with EHF, 1.29 fold enrichment (6-mer frequency, TF over GST control). The binding signal with SPI1 was 1.23 fold enrichment (6-mer frequency, TF over GST control); in the assay with SPIB, 1.21 fold enrichment (6-mer frequency, TF over GST control); with ELK3 it was 1.37 fold enrichment (6-mer frequency, TF over GST control).
